These results are taken from PubChem BioAssay AID2625 (National Center for Advancing Translational Sciences (NCATS), 2010).

Structures are written as SMILES. Inconclusive results are not listed. Active and inactive are the calls of the source. Calls follow the shape of the dose curve; as a rule, active = well fitted curve in the direction sought with a large enough effect; inconclusive = small, poorly fitted or top-dose-only effect, or effect the other way, or another doubt; inactive = no such curve, though single readings can be large or run the other way.

The assay concerns the target Pyruvate kinase PKLR (Homo sapiens) (UniProt P30613). The experiment in a line: Secondary LDH Assay for Activators of Human Liver Pyruvate Kinase: for Probe SAR. The gist of the method: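 Kinetic LDH-coupled read-out: NADH fluorescence loss followed every 30 s for 3–6 min gave initial rates. Reaction: 10 nM human liver PK, 0.1 mM PEP, 4 mM ADP, 0.2 mM NADH, 50 mM Tris-Cl pH 8.0; activation normalised to fructose-bis-phosphate.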

Sequence of Pyruvate kinase PKLR (Homo sapiens) (P30613 whole entry, looked up): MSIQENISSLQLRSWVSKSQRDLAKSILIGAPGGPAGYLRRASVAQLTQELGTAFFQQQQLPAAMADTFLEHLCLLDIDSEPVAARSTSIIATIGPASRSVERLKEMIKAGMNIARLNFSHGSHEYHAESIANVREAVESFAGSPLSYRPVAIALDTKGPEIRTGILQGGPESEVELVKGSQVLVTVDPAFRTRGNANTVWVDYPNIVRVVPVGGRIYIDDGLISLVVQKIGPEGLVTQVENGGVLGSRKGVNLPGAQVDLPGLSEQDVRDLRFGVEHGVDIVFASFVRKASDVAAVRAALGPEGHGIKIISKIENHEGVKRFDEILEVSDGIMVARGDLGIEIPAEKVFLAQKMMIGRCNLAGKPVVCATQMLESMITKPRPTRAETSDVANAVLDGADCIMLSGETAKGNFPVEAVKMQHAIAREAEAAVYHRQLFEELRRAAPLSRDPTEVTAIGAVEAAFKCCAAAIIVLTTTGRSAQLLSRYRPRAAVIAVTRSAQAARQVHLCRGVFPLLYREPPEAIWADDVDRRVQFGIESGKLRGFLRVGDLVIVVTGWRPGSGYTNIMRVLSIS

As for `Cc1ccc(NS(=O)(=O)c2ccc3c(c2)CCC(C)(C)O3)cc1C`, the molecule was called inactive. `CCNc1cccc(S(=O)(=O)N2CCCN(S(=O)(=O)c3ccc4c(c3)OCCO4)CC2)c1`: the outcome was inactive. For `CC(=O)N1CCc2cc(S(=O)(=O)Nc3ccc(C)c(C)c3)ccc21`, the result was inactive.

`CSc1cc2c(s1)c1cnn(Cc3cccc(N)c3)c(=O)c1n2C`: the molecule was classed as inactive. On to `O=C1c2ccccc2C(=O)N1c1ccc(Cl)cc1`, for which the molecule was called inactive. Under `Cc1ccc(NS(=O)(=O)c2cc3c(cc2Br)NC(=O)CO3)cc1C` stands “inactive”; under `Cc1ccc(NS(=O)(=O)c2ccc(-c3ccccc3)cc2)cc1C`, “inactive”. For `Cc1ccc(NS(=O)(=O)c2cc3c(cc2C)OCC(=O)N3)cc1C`, the call was inactive. Under `COc1cc(N2C(=O)c3ccccc3C2=O)c2ncccc2c1` stands “inactive”; under `Cc1cc(N2C(=O)c3ccccc3C2=O)no1`, “inactive”. Under `Cc1cc(NS(=O)(=O)c2ccc3c(c2)CCC(=O)N3)ccc1F` stands “inactive”; under `COc1cccc(Cn2ncc3c4sc(S(C)=O)cc4n(C)c3c2=O)c1` (centres undefined), “inactive”. Consider `Cc1ccc(OC2=NS(=O)(=O)c3ccccc32)cc1`, for which the molecule was classed as inactive.

For `O=C1CCc2cc(S(=O)(=O)Nc3ccccc3F)ccc2N1`, the call was inactive.

Regarding `Cc1ccc(NS(=O)(=O)c2cc3c(cc2Cl)NC(=O)C3)cc1C`, the result was inactive. Under `Cc1ccc2nc(-c3ccc(C)o3)c(NC3CCCC3)n2c1` stands “inactive”. Under `O=C1CCc2cc([S+](=O)([O-])NC3CCOCC3)ccc2N1` stands “inactive”. Under `COc1ccc(N2C(=O)c3ccccc3C2=O)cc1` stands “inactive”. Consider `Cc1ccc(NS(=O)(=O)c2ccc3c(c2)CCC(=O)N3)cc1Cl`, for which the molecule was called inactive.
